{"source": "PubChem BioAssay AID431", "about": "(Sanford-Burnham Center for Chemical Genomics, 2006)", "note": "In all, about 63,000 compounds went through this assay and about 1,100 (1.7%) were called active. For the sample, actives were picked, then their nearest neighbours and some compounds at random. Potency and affinity values are given separately. A number with no mark means an inactive call.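 How the source made its calls: active means compounds whose percent cytotoxicity in the single-dose primary screen, scaled between solvent and toxic-drug controls, exceeds 50; inactive means the rest.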"}
{"assay": "viability loss of HPDE-C7K cells – cell-based, fluorescence, HTS, primary screen (AID 431);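 further: 0% = DMSO solvent wells and 100% = doxorubicin-treated wells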", "conditions": "HPDE-C7K KRASV12 cells, Alamar Blue viability, 48 h; at 10 µM; stronger effect = higher value"}
{"smiles": "COc1ccc(OC)c(NC(=O)c2cc(-c3ccc(C)cc3O)n[nH]2)c1", "cytotoxicity": "-0.5%"}
{"smiles": "CCc1nnc(NC(=O)c2ccc(S(=O)(=O)N3CCCCC3C)cc2)s1", "note": "(configuration not stated)", "cytotoxicity": "-7.7%"}
{"smiles": "Cc1ccc2nc(SCC(=O)O)nc(C)c2c1", "cytotoxicity": "-14.7%"}
{"smiles": "Cc1cc(N2CCN(c3ccccc3)CC2)nc(-c2ccccc2)n1", "cytotoxicity": "-1.4%"}
{"smiles": "Cc1cc(/C=N\\O)c(C)n1-c1ccncc1", "cytotoxicity": "3.4%"}
{"smiles": "CC1CCN(c2nnc(N3CCC(C)CC3)c3ccccc23)CC1", "cytotoxicity": "-2.9%"}
{"smiles": "CCOC(=O)n1ccc(C(=O)Nc2ccccc2F)n1", "cytotoxicity": "-9.8%"}
{"smiles": "CCc1ccc2[nH]c(=O)c(CN(CCO)C(=O)NCc3ccccc3)cc2c1", "cytotoxicity": "-4.1%"}
{"smiles": "CCOC(=O)c1nnn(-c2nonc2N)c1COc1ccccc1", "cytotoxicity": "-16.7%"}
{"smiles": "CCOc1ccc(-c2[nH]ncc2Oc2cccc(OC)c2)c(O)c1", "cytotoxicity": "58.3% (active)"}
{"smiles": "c1csc(-c2nn3c(C4COc5ccccc5O4)nnc3s2)c1", "note": "(configuration not stated)", "cytotoxicity": "-1.6%"}
{"smiles": "COc1ccccc1NC(=O)CSc1nnc(-c2ccncc2)o1", "cytotoxicity": "-3.6%"}
{"smiles": "CC1CCN(S(=O)(=O)c2ccc3[nH]cc(C(=O)NCCN4CCOCC4)c(=O)c3c2)CC1", "cytotoxicity": "57.8% (active)"}
{"smiles": "Cc1nc2ccccc2c(=O)n1/N=C/c1cccnc1", "cytotoxicity": "20.1%"}
{"smiles": "CCOC(=O)c1c(NC(=O)CSc2nc3c(c(=O)n(C)c(=O)n3C)n2C(C)C)sc(C)c1C", "cytotoxicity": "77.5% (active)"}
{"smiles": "N#Cc1c(NC(=O)CSc2nnnn2C2CCCCC2)sc2c1CCCC2", "cytotoxicity": "-26.1%"}
{"smiles": "CCC(CC)C(=O)NCCc1cc2c(OC)ccc(OC)c2[nH]c1=O", "cytotoxicity": "7.1%"}
{"smiles": "CC(=O)O[C@]1(C(C)=O)CC[C@H]2[C@@H]3C=C(Cl)C4=CC(=O)CC[C@]4(C)[C@H]3CC[C@@]21C", "cytotoxicity": "76.4% (active)"}
{"smiles": "CC(C)=C(C#N)c1nc2ccccc2s1", "cytotoxicity": "-11.4%"}
{"smiles": "NC1=NC(c2ccc(Cl)cc2)n2c(nc3ccccc32)N1", "note": "(configuration not stated)", "cytotoxicity": "-23.5%"}
{"smiles": "O=C(NCCN1C(=O)C2C3C=CC(C3)C2C1=O)Nc1ccc(Br)cc1", "note": "(configuration not stated)", "cytotoxicity": "8.1%"}
{"smiles": "CCCC(=O)Nc1nnc(-c2ccc(Cl)s2)o1", "cytotoxicity": "-1.5%"}
{"smiles": "CCc1cc(C(=O)COc2ccccc2F)c(O)cc1O", "cytotoxicity": "-13.8%"}
{"smiles": "COC(=O)c1[nH]c2ccccc2c1NC(=O)CN1CCN(c2cccc(Cl)c2)CC1", "cytotoxicity": "7.8%"}
{"smiles": "CC(O)CCc1nc2ccc(C(=O)O)cc2[nH]1", "note": "(configuration not stated)", "cytotoxicity": "-5.2%"}
{"smiles": "Cc1ccc(NC(=O)CC2SCCNC2=O)cc1Cl", "note": "(configuration not stated)", "cytotoxicity": "-0.4%"}
{"smiles": "CCOC(=O)c1cnc(=O)[nH]c1C", "cytotoxicity": "1.1%"}
{"smiles": "CCOC(=O)N1CCN(C(=O)Nc2ccc(Cl)cc2Cl)CC1", "cytotoxicity": "0.2%"}
{"smiles": "COc1ccccc1-c1cc(C(F)(F)F)nc(S(=O)(=O)CCCC(=O)NC(C)C)n1", "cytotoxicity": "-3.9%"}
{"smiles": "O=C1CCC(=O)N1c1cccc(-c2nc3ccccc3o2)c1", "cytotoxicity": "1.5%"}
{"smiles": "CCOC(=O)c1oc2ccc(Br)cc2c1CSc1nnc(C)s1", "cytotoxicity": "-7.5%"}
{"smiles": "N#Cc1cc2c(nc1SCC(=O)Nc1sc3c(c1C#N)CCC3)CCCCC2", "cytotoxicity": "23%"}
{"smiles": "CCOc1cc(N2CCOCC2)c(OCC)cc1NC(=O)CN1CCc2ccccc2C1", "cytotoxicity": "9.3%"}
{"smiles": "Cc1cc2n(n1)C(c1ccccc1Cl)Nc1ccccc1-2", "note": "(configuration not stated)", "cytotoxicity": "18.6%"}
{"smiles": "CC(C)Cn1c(SCC(=O)NC2CCCc3ccccc32)nc(O)cc1=O", "note": "(configuration not stated)", "cytotoxicity": "-9.4%"}
{"smiles": "Cc1ccc(CNC(=O)CCCn2c(=O)[nH]c3ccccc3c2=O)cc1", "cytotoxicity": "-8.5%"}
{"smiles": "NC(=O)C1CCN(c2ncnc3c2c(-c2ccccc2)cn3-c2ccccc2)CC1", "cytotoxicity": "-9%"}
{"smiles": "COc1ccc(C2C(C(=O)N3CCCC3)CC(=O)N2c2ccc(OC)cc2)cc1", "note": "(configuration not stated)", "cytotoxicity": "1.8%"}
{"smiles": "CCOC(=O)c1nn(-c2ccccc2)c(=O)c(C#N)c1C", "cytotoxicity": "0.8%"}
{"smiles": "COc1cc(-c2nnc(-c3cccs3)o2)cc(OC)c1OC", "cytotoxicity": "-28.7%"}
{"smiles": "CCOC(=O)c1c(N)sc(=S)c2c1CCC2", "cytotoxicity": "10.6%"}
{"smiles": "OCCOCCN1CCN(C(c2ccccc2)c2ccc(Cl)cc2)CC1", "note": "(configuration not stated)", "cytotoxicity": "26.4%"}
{"smiles": "CCCc1cc(C(=O)Nc2ccc(C)cc2)no1", "cytotoxicity": "-1.5%"}
{"smiles": "Cc1ccc(OCC(=O)NCCO)cc1C", "cytotoxicity": "9.8%"}
{"smiles": "CCOC(=O)c1c(N)sn(-c2ccccc2)c1=S", "cytotoxicity": "13.3%"}
{"smiles": "COc1ccc(/C=N/n2c(N)nc3ccccc32)cc1OC", "cytotoxicity": "-9.4%"}
{"smiles": "CCCn1c(=O)c2ccccc2n2c(SCCOc3ccc(OC)cc3)nnc12", "cytotoxicity": "-17.4%"}
